ADAM17 inh: ADAM17 inhibition, QFRET primary screen; P78536; recombinant ADAM17, EDANS/DABCYL FRET peptide cleavage; inhibition, % at 6.95 µM; actives 0.83% (n = 370,000); AID 720648;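 active = inhibition above the mean of compounds lying between control limits plus 3 SD, set per campaign, cut at about 8.5% in these data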;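 also: 0% = DMSO-only wells as the low control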
ADAM10 inh: ADAM10 inhibition, QFRET primary screen | recombinant ADAM10, EDANS/DABCYL FRET peptide cleavage, 3 h | O14672 | AID 720582 | actives 0.62% (n = 370,000) | inhibition, % at 7 µM;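 active = inhibition above a per-campaign cutoff equal to the mean of compounds falling between control-based bounds plus 3 SD, cut at about 20% in these data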;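 also: 0% = DMSO wells while the 100% control is not disclosed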
CendR NRP1 mod: alters CendR peptide binding to human NRP-1; O14786; FAM-RPARPAR peptide binding to NRP-1, fluorescence polarization; inhibition, % at 25 µM; actives 0.85% (n = 360,000); AID 602438;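 active = inhibition or corrected inhibition above about 18%, plus a signal ratio from 0.5 to 1.5, limit read from the data, passing the limit was not always enough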
A3G deaminase: APOBEC3G (human) deaminase inhibition; Q9HC16; recombinant A3G, ssDNA deamination FAM/TAMRA fluorescence; inhibition, % at 20 µM; actives 0.28% (n = 330,000); AID 493012;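 active = inhibition of at least 40% at 20 µM, with no more than 30% in the related APOBEC3A deaminase screen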;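 also: plate controls were DMSO wells with A3G for no effect and wells lacking A3G enzyme for full effect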
Target sequence (Q9HC16 whole entry, looked up): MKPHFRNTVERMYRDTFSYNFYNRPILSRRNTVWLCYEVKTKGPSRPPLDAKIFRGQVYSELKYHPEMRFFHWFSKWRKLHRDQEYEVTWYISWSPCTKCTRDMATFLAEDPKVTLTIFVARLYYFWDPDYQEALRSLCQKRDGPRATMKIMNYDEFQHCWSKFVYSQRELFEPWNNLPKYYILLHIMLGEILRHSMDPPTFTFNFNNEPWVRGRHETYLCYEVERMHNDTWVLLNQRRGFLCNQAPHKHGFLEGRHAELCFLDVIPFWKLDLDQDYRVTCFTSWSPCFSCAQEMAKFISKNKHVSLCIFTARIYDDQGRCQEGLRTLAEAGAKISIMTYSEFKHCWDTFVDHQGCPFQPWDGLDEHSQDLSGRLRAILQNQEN
A3A deaminase: inhibitors of human APOBEC3A DNA deaminase; P31941; recombinant A3A, FAM/TAMRA ssDNA deamination fluorescence; inhibition, % at 20 µM; actives 0.41% (n = 330,000); AID 493011;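 active = at least 40% inhibition at 20 µM here, with at most 30% in a related deaminase screen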;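 also: plate controls were A3A with DMSO for no effect and wells lacking A3A enzyme for full effect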
Starred values were filed as active, the others as inactive; x = no result shown. Rows were chosen to be rich in hits. Some 2.4% of all compounds tested hit in one or more screens of this group.

SMILES	ADAM17 inh	ADAM10 inh	CendR NRP1 mod	A3G deaminase	A3A deaminase
Cc1cc(C)c2c(=O)n(CC(=O)Nc3ccc(Br)c(C)c3)sc2n1	-3	-9	-15	x	x
CCOC(=O)[C@@H]1[C@H]2COc3ccc(Br)cc3[C@@H]2N2C(=O)N(c3ccc(Br)cc3)C(=O)[C@@]12C	0	8	4	-9	-6
CSCC[C@H](NC(=O)OC(C)(C)C)c1nnc(SCc2ccc(F)cc2)o1	0	8	-6	-7	-7
O=C(CNC(=O)C12CC3CC(CC(C3)C1)C2)NC1=NCCS1	-1	5	26*	-3	-1
CC1(Cc2ccc(F)c(Cl)c2)C(=O)Nc2c(Cl)cccc21 (stereo not given)	2	6	25*	x	x
COc1cc(C2Nc3cccc4cccc(c34)N2)cc(OC)c1OC(C)=O	-1	5	25*	19	13
CCC(=O)Nc1cc2c3c(c1)CCC(=O)N3CCC2	-2	-4	26*	4	0
CC(=O)c1ccc2noc(-c3ccc(F)cc3)c2c1	-44	-125	37*	2	0
COc1cccc(C(=O)NC2CCN(CC(=O)NCc3ccccc3OC)CC2)c1	-6	-7	34*	-5	-3
COc1ccc([C@H](OC)[C@@]2(Cc3ccc(O)cc3)N=C(N)N(C)C2=O)cc1	-5	-11	21*	-6	-1
COC(=O)[C@]12C[C@H](CC(=O)NCC34CC5CC(CC(C5)C3)C4)C(=O)N(Cc3ccccc3)C1=C[C@H](C1CCCC1)O[C@@H]2C	0	4	x	x	x
Cc1ccc(-n2c(C)nnc2SCC(=O)Nc2ccccc2)cc1	-3	0	20*	1	0
COc1cccc(C2=NNC(=NCc3ccccc3)SC2)c1	-1	4	31*	-12	1
COc1ccc(OC)c(CN2C(=O)CCCC2(C)c2nnnn2C2CCCC2)c1 (stereo not given)	-2	-1	x	x	x
COC(=O)c1cc2c(c3c4cc(F)ccc4n(S(=O)(=O)c4ccccc4)c13)C(=O)N(Cc1ccccc1)C2	1	4	x	x	x
O=S1(=O)N[C@@H](Cc2ccccc2)COc2cccc(NCCCN3CCOCC3)c21	-3	-1	x	x	x
CN(CC(=O)Nc1cccc(F)c1)C(=O)Cn1c(=O)oc2ccccc21	-8	-13	23*	-3	0
O=C(O)C1C2CCC(C2)C1C(=O)Nc1cccc([N+](=O)[O-])c1 (stereo not given)	-2	3	18	x	x
O=C(O)COc1c(-c2ccccc2)oc2ccccc2c1=O	-7	-14	1	-9	-7
Cc1ccc(NC(=O)Cc2ccccc2Cl)cc1S(=O)(=O)N(C)C	2	3	-9	-7	-4
C[C@@H](NC(=O)c1nc[nH]c1C(=O)NC1CCN(C(=O)OC(C)(C)C)CC1)c1ccccc1	4	12	22*	-12	-4
Cc1ccccc1CN1C(=O)CS/C1=N/N=C/c1ccco1	4	2	29*	-7	-2
O=C(NC(=O)N1CCCCC1)c1ccccc1	-4	-6	26*	-4	3
O=C(NCCC1=CCCCC1)C1CC(=O)N(C2CCCCCC2)C1 (stereo not given)	-4	-4	21*	-7	-5
O=C(N[C@H](Cc1ccccc1)C(=O)N1CCN(c2ncccn2)CC1)[C@H]1O[C@@H](n2ccc(=O)[nH]c2=O)[C@H](O)[C@@H]1O	-9	-28	x	x	x
SMILES	ADAM17 inh	ADAM10 inh	CendR NRP1 mod	A3G deaminase	A3A deaminase
CCCOc1ccc(OCC(=O)c2[nH]c(C)c(C(C)=O)c2C)cc1	x	x	41*	-1	-4
CC(=O)Nc1ccc(S(=O)(=O)NCC2CCN(C(=O)C(=O)c3cc4ccccc4o3)CC2)cc1	-2	-6	x	x	x
NC(=O)C1CCN(C(=O)C2CCC(=O)N(CC3CCCCC3)C2)CC1 (stereo not given)	-7	-4	18*	1	1
Cc1ccc(COn2c(-c3ccc(Cl)cc3Cl)nc3ncccc32)cc1	-3	-8	33*	-6	2
CCc1ccc(O)c(CNCCNCc2cc(CC)ccc2O)c1	-3	-20	8	-7	-2
Cc1noc(C)c1S(=O)(=O)N(C)C[C@H]1OCCCC[C@@H](C)Oc2ccc(NS(=O)(=O)c3cn(C)cn3)cc2C(=O)N([C@H](C)CO)C[C@@H]1C	-4	-1	26*	x	x
O=C(CSC1=NNC(c2ccccn2)S1)Nc1cccc(Cl)c1 (stereo not given)	5	22*	1	0	0
Clc1ccccc1N1CCN(Cc2c[nH]c3ccccc23)CC1	0	3	8	-2	-1
CCOC(=O)/C=C1\NC(=O)CS1	1	4	28*	-5	-2
